Hit rate of the full screen: of about 330,000 compounds, about 1,300 (0.39%) were called active.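 How the source made its calls: active means inhibition of 50% or more; inactive means inhibition below 50%.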 Many of the other results were omitted from the sample, so actives are more common in it than they were.

The test in a line: NALP3 inflammasome inhibitors in reconstituted yeast, primary screen, luminescence, uHTS (AID 2825).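 Further: plate controls were induced DMSO wells for no effect and uninduced yeast grown without galactose for full effect.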 As to conditions: Yeast reconstituted NLRP3/ASC/caspase-1, beta-gal luminescence, 24 h; at 10 µM; active compounds read high.
In general, inhibition refers to the relative decrease from the control value, in per cent. Turning to `COc1ccc(CCNS(=O)(=O)c2ccc(Cl)s2)cc1OC`, the inhibition was 11% (inactive). With `COc1ccc2[nH]c(C(=O)Nc3ccccc3Cl)cc2c1` the figure was -3.34% (inactive). For `Cn1c(=O)c(C(=O)Nc2ncccn2)c(O)c2ccccc21` the value was 50.1% (active). With `CCN(CC)c1ccc(/C=N/NC(=O)c2cnccn2)c(O)c1` the figure was 27.9% (inactive); with `Cc1ccc(OCc2nc3ccccc3n2C)cc1`, 62.3% (active); with `CCOc1ccc(OCC)c(-c2c(=O)n(OCc3ccc(Cl)cc3)c3ccccc3[n+]2[O-])c1`, 3.29% (inactive). Turning to `COc1ccc(CNC(=O)COC(=O)/C=C/c2ccc(S(=O)(=O)N3CCOCC3)cc2)cc1`, the inhibition is -4.76% (inactive). For `O=C(Nc1ccccc1C(F)(F)F)c1cc(-c2ccc(O)cc2)on1` the value was 32% (inactive). For `COc1ccc(Cc2nnc(N/N=C/c3ccccc3O)[nH]c2=O)cc1OC` the value was 9.67% (inactive). With `COC(=O)c1ccc(S(=O)(=O)NCc2ccccc2)n1C` the figure was 14.2% (inactive); with `CC1CC(C)CN(S(=O)(=O)c2cccc3nonc23)C1` (centres undefined), 25% (inactive); with `COc1ccccc1C1C(C#N)=C(N)Oc2c1c(-c1ccccc1)nn2-c1ccccc1` (centres undefined), 9.88% (inactive).

`O=C(/C=C/c1ccc(OCc2c(F)cccc2Cl)cc1)N1CCOCC1`: the inhibition is 28.2% (inactive). For `O=C(CSc1nnc2c(n1)[nH]c1ccccc12)NC1CCCCC1` the value was 18.6% (inactive); for `CC(C)Cc1cc(C(=O)Nc2cc(Br)ccc2O)no1`, 29.5% (inactive).

Take `COCCn1c(=O)[nH]c2cc(C(=O)NCc3cccnc3)ccc2c1=O`: the inhibition is -3.21% (inactive). For `CC(=O)N1CCN(CCN=CC2=C(O)CC(C)(C)CC2=O)CC1` the value was 32.1% (inactive); for `COc1cc(C(=O)N2CCN(C)CC2)cc(OC)c1OC`, 9.48% (inactive); for `Cn1c2ccccc2c2c(C(=O)N3CCN(c4ccc(F)cc4)CC3)cn(C3CCCC3)c(=O)c21`, 15.6% (inactive).

With `CC1(C)CCSC(/C=C/c2ccccc2)=N1`, the inhibition was 85.7% (active). With `C=CCn1c(=O)c(C(=O)Nc2ncccc2O)c(O)c2ccccc21` the figure was 22.7% (inactive); with `COCCN(C(=O)CC1CCCCC1)c1c(N)n(CC(C)C)c(=O)[nH]c1=O`, 6.27% (inactive); with `CCn1c(=O)c(C(=O)NCc2ccc3c(c2)OCO3)c(O)c2ccccc21`, 17.1% (inactive). With `COc1cc(C(=O)OCc2cc(=O)n3ccsc3n2)ccc1OC(C)C` the figure was 16.3% (inactive); with `CC(Sc1ccccc1F)C(=O)Nc1cccc(S(=O)(=O)N2CCOCC2)c1` (centres undefined), 6.56% (inactive); with `O=C1C=CN2CCCC2CC1` (centres undefined), -5.59% (inactive).

Take `CC[C@@H](C)[C@H](NC(=O)CCc1c(C)c2cc3c4c(oc3c(C)c2oc1=O)CCCC4)C(=O)O`: the inhibition is 17.7% (inactive).

Take `O=C(Cc1ccc(S(=O)(=O)N2CCCC2)s1)NC1CCCCCC1`: the inhibition is 7.38% (inactive). Turning to `COc1ccccc1C(=O)COC(=O)CSCC(=O)Nc1cc(C)on1`, the inhibition was 15.5% (inactive).

For `Cc1cccc(NC(=S)NC(=O)c2ccc(Br)o2)c1`, the inhibition was 57.6% (active).

Consider `CC(C)n1c(COc2ccccc2)nc2ccccc21`, for which the inhibition is 57.2% (active). For `O=C(Nc1cccc(-c2nc3ncccc3o2)c1)c1ccco1` the value was 18.2% (inactive); for `O=C(N/N=C/c1cccc([N+](=O)[O-])c1)C1CC(=O)N(c2ccc(Br)cc2)C1` (centres undefined), 4.22% (inactive). For `Cc1cc(C)nc(N/N=C/c2c(CO)cnc(C)c2O)n1` the value was 15.2% (inactive); for `Cc1c(C(=O)OCC(=O)N2CCCC2=O)oc2ccccc12`, 28.6% (inactive). With `CCCC(=O)N=c1sc2cccc(F)c2n1C` the figure was 35.5% (inactive). `CCOc1ccc(-n2c(SCC(=O)OC)nc3sc4c(c3c2=O)CCN(C)C4)cc1`: the inhibition is -6.96% (inactive). For `COc1cc(OC)c(C(=S)N2CCCC2)cc1OC` the value was 16% (inactive); for `CCCN(CCc1ccccc1)C1CCc2c(O)cccc2C1` (centres undefined), 22.2% (inactive); for `O=C(c1ccc(S(=O)(=O)N2CCCC2)cc1)N1CCN(c2ccccc2F)CC1`, 11.6% (inactive).

Regarding `COc1ccc(S(=O)(=O)NCc2cccnc2)cc1NC(=O)c1ccc(C)cc1`, the inhibition is 9.95% (inactive). For `O=[N+]([O-])/C=C/c1ccc2c(ccn2Cc2ccccc2)c1` the value was 92.3% (active); for `CCNC(=O)c1cccc(NC(=O)C2CC(=O)N(CCc3ccccc3)C2)c1` (centres undefined), 0.384% (inactive). Take `COC(=O)c1ccc(S(=O)(=O)N(CCO)Cc2ccccc2)n1C`: the inhibition was 4.79% (inactive). With `COc1ccccc1C(=O)Nc1ccc(NC(=O)c2ccco2)c(C)c1` the figure was 50.8% (active). For `O=C1Nc2ccccc2/C1=C/c1ccnc2ccccc12` the value was 17.6% (inactive); for `CC(C)C(=O)N1CCN(CCN=CC2=C(O)CC(c3ccco3)CC2=O)CC1` (centres undefined), 60.8% (active). For `O=C(c1cccc(S(=O)(=O)N2CCCC2)c1)N(Cc1ccco1)C1CCS(=O)(=O)C1` (centres undefined) the value was 19.1% (inactive); for `CC(NC(=O)c1ccco1)C(=O)Nc1nc(-c2ccccn2)cs1` (centres undefined), 6.56% (inactive). Regarding `Cc1cc(C)c(/C=C2\C(=O)Nc3ccccc32)[nH]1`, the inhibition was 55.4% (active). With `O=C(COC(=O)CCc1c[nH]c(=O)[nH]1)Nc1ccccc1Cl` the figure was -10.9% (inactive). On to `COc1cccc(/C=N/Nc2cc(C)nc(-c3ccccc3O)n2)c1O`, for which the inhibition is 54.1% (active). For `CC(NCc1nc2ccccc2n1C)C12CC3CC(CC(C3)C1)C2` (centres undefined) the value was 30% (inactive); for `COc1cc(NC(=O)CN2C(=O)NC(C)(c3ccc(OC(F)F)cc3)C2=O)cc(OC)c1OC` (centres undefined), 11.2% (inactive); for `O=C(Cn1ccc2cc(S(=O)(=O)N3CCCC3)ccc21)NCc1ccccc1`, 11.6% (inactive). With `O=C1C=C(c2ccc(Cl)cc2)C(=O)N1Nc1ccccc1` the figure was 74.6% (active); with `CC(C)(C)NC(=O)CN(C(=O)c1ccc(Cl)nc1)c1cccc2ccccc12`, 13.4% (inactive). In the case of `CC1CC2=C(CC1/C=N/NC(N)=S)C(C)(C)CCC2` (centres undefined), the inhibition is 68.6% (active). On to `O=C(Oc1c(-c2ccco2)oc2ccccc2c1=O)c1cccnc1`, for which the inhibition is 54.3% (active).

For `CCOc1ccc(C(O)Cc2nc3ccccc3n2C)cc1` (centres undefined), the inhibition was 32.1% (inactive).

In the case of `CN(C)S(=O)(=O)Oc1ccccc1C(=O)Nc1ccccc1Cl`, the inhibition was -4.11% (inactive). With `CC(Oc1ccc2c(-c3ccccc3)cc(=O)oc2c1)C(=O)NC(Cc1c[nH]c2ccccc12)C(=O)O` (centres undefined), the inhibition is 18.5% (inactive).

On to `COc1ccc(-c2n[nH]c3c2CN(C(=O)c2ccc(F)cc2)CC3)cc1`, for which the inhibition is 19% (inactive). With `CN(C)/C=C1/Nc2ccccc2C1=O` the figure was 12% (inactive); with `O=S(=O)(N1CCOCC1)N1CCN(c2ccccc2F)CC1`, 7.74% (inactive); with `Fc1ccc2cnc(-c3ccccc3)cc2c1`, 34.3% (inactive). With `Cc1ccc2[nH]c3c(=O)n(CC(=O)NCCc4ccc(Cl)cc4)ncc3c2c1` the figure was 1.78% (inactive); with `CC(=O)NC(CC(=O)Nc1ccc(S(=O)(=O)N2CCOCC2)cc1)c1ccccc1` (centres undefined), 8.22% (inactive); with `COc1cnn(-c2ccc([N+](=O)[O-])cc2)c(=O)c1Cl`, -39.9% (inactive).

As for `CCOP(=O)(OCC)C(Nc1cccc(C)c1)c1ccc(F)cc1` (centres undefined), the inhibition is 3.8% (inactive). For `COc1ccc(NC(=O)COC(=O)c2ccncc2)c(OC)c1` the value was 18.3% (inactive). For `O=C(c1ccccc1)c1cc(-c2ccccn2)c(N2CCOCC2)s1` the value was -6.23% (inactive); for `Fc1ccccc1-c1cc2cc3c(cc2cn1)OCO3`, 57.2% (active); for `CN(C(=O)c1ccccn1)c1nnc(-c2ccccn2)s1`, 9.46% (inactive).

For `COCCCNCCOCCOc1ccc(Cl)cc1Br`, the inhibition was 3.7% (inactive). With `Cc1ccccc1N1CCN(S(=O)(=O)c2ccc3ccccc3c2)CC1` the figure was 2.32% (inactive); with `O=C(Nc1nnc(C2CC2)s1)c1ccccn1`, 7.63% (inactive). With `O=C(COc1ccc(Br)cc1F)NC1CCN(Cc2ccccc2)CC1`, the inhibition was 23% (inactive). Consider `CCOc1ccc(N(C(=O)c2snc(C(N)=O)c2N)C(C(=O)NCC2CCCO2)c2c[nH]c3ccccc23)cc1` (centres undefined), for which the inhibition was 10.6% (inactive).

Take `COc1ccccc1OCc1nc2ccccc2s1`: the inhibition is 59.6% (active). On to `COc1cc(OC)cc(C(=O)Nc2ccc(-c3nc4ccccc4o3)c(O)c2)c1`, for which the inhibition is 10.3% (inactive). For `Cc1ccccc1N1CCN(C2CCCN(C(=O)c3ocnc3C)C2)CC1` (centres undefined) the value was 25.2% (inactive); for `CCOC(=O)c1c(C)[nH]c(C(=O)COc2ccc3c(c2)OCO3)c1C`, 79.9% (active); for `CN(C)CCCNC(=O)/C=C/c1ccc(OCc2c(F)cccc2Cl)cc1`, 20.8% (inactive). For `O=C(CSc1ccc([N+](=O)[O-])cn1)Nc1ccc(N2CCOCC2)cc1` the value was -5.97% (inactive). On to `Cn1c(COc2ccc(Cl)cc2)nc2ccccc2c1=O`, for which the inhibition was 35.3% (inactive).

`Cc1ccc2nsnc2c1S(=O)(=O)N1CCCC1C(=O)O` (centres undefined): the inhibition is 14.6% (inactive). With `N#Cc1ccc(OCc2nnc(-c3ccc([N+](=O)[O-])cc3)o2)cc1` the figure was 20.8% (inactive); with `CC(C)n1c(-c2cccs2)nc2ccccc21`, 19% (inactive). With `CC(C)Sc1ncnc2c1cnn2-c1ccccc1` the figure was 50.5% (active); with `Cc1onc(-c2ccccc2Cl)c1C(=O)OCc1nnc(-c2ccccc2)o1`, 27.8% (inactive). With `CC(C(=O)N=Nc1c(O)n(C)c2ccc(Br)cc12)n1cnc2ccccc2c1=O` (centres undefined) the figure was 7.45% (inactive). Take `COCCNC(=O)CCCn1c(=O)c2ccccc2n(Cc2cccc([N+](=O)[O-])c2)c1=O`: the inhibition is -0.805% (inactive). With `CCc1cccc(OC2OC(CO)C(O)C(O)C2NC(C)=O)c1` (centres undefined) the figure was -4.24% (inactive).

For the origin of these results see PubChem BioAssay AID2825 (Sanford-Burnham Center for Chemical Genomics, 2010).
